Screens as filed in PubChem.
BoNT-F LC inh = inhibitors of Botulinum neurotoxin F light chain protease; Multiplex microsphere protease cleavage assay, flow cytometry; 0.22% of 360,000 active; inhibition, % at 10 µM; in the data active = inhibition above about 35%, passing the limit was not always enough; inconclusive = no clear call, values can overlap the other calls
BoNT-A LC inh2 = inhibitors of Botulinum neurotoxin A light chain protease. inhibition, % at 10 µM. multiplex microsphere protease substrate cleavage, flow cytometry. 0.17% of 360,000 active
Autofluor counter = counter-screen for toxin protease inhibitors: compound fluorescence; AID 624483; compound autofluorescence counterscreen, microsphere flow cytometry; hits give high values; 3.1% of 360,000 active; fluorescence intensity (concentration not given with the values); in the data active = fluorescence intensity above about 16000; inconclusive = no clear call, values can overlap the other calls
GDH-TPI counter = inhibits GDH-TPI coupling enzymes, artifact for Mtb FBA screen; GDH-TPI coupled enzyme counterscreen, NADH absorbance; inhibition, % at 4.8 µM; 1.2% of 360,000 active; in the data active = inhibition above about 30%
Anthrax LF prot = blocks Bacillus anthracis lethal factor protease; P15917; multiplex microsphere protease cleavage assay, LF; inhibition, % at 10 µM; 0.12% of 360,000 active; AID 588501
FBA Mtb inh = inhibitors of M. tuberculosis fructose-bisphosphate aldolase; inhibition, % at 1 µM; 2.3% of 360,000 active; purified M. tuberculosis FBA, fluorescence read-out; in the data active = inhibition above about 27%
Numbers stand for hits; . = inactive; ? = inconclusive; / = not tested or not shown; + = active, no number. A selection: hits, their analogues and other compounds. The true share with any hit is near 6.7%. Rule as the data show it, unless noted: active = inhibition above about 30%; inconclusive = no clear call, values can overlap the other calls; inactive = below that.

SMILES	BoNT-F LC inh	BoNT-A LC inh2	Autofluor counter	GDH-TPI counter	Anthrax LF prot	FBA Mtb inh
O=C(CCCC(=O)N(CC(=O)NC1CCCC1)c1ccc(F)c(Cl)c1)Nc1ccccn1	.	.	.	.	.	.
O=C(CCS(=O)(=O)c1ccccc1)Nc1nc(-c2ccc(F)cc2)cs1	.	.	.	34	.	.
CCOc1ccc(-c2nc(CSCC(=O)NC3CC3)c(C)o2)cc1	.	.	.	.	.	.
CN1C(=O)c2ccccc2Sc2ccc(C(=O)N3CCC4(CC3)OCCO4)cc21	.	.	19800	.	.	.
COCCNC(=O)c1ccc(Cn2c(=S)[nH]c3cc4c(cc3c2=O)OCO4)cc1	.	.	22929	.	.	.
COc1cccc(NC(=O)CN2CCC(C)CC2)c1	.	?	22557	.	.	.
O=c1oc2c3c4c(cc2s1)CCCN4CCC3	.	.	.	.	.	.
COc1ccccc1NC(=O)/C=C/c1cc([N+](=O)[O-])ccc1OC(F)F	.	.	.	.	.	.
C(=N\n1cnc2ccccc21)/c1cccnc1	.	.	22275	.	.	.
COc1ccc(Cc2c(-c3ccc(C)cc3)nc3c(C)cc(Br)cn23)c(C)c1	.	.	.	/	.	.
Cc1ccc(NS(=O)(=O)c2c(C)[nH]c(C)c2C(=O)N2CCCCC2)c(Cl)c1	.	.	.	.	.	.
CNS(=O)(=O)c1cccc(C(=O)OCC(=O)Nc2cc(F)ccc2F)c1	.	.	.	.	.	.
O=C(N/N=C/c1ccccn1)c1ccc(NC(=O)c2ccccc2Cl)cc1	.	.	.	.	.	.
CC(=O)c1c(C)nc(C)nc1NC(=O)Cc1ccccc1	.	.	.	.	.	.
Cc1ccc(Nc2nc(NCC3CC3)nc3ccsc23)c(C)c1	.	.	.	.	.	.
Cc1ccc(NC(=O)C2CCCN(S(=O)(=O)c3c(C)noc3/C=C/N(C)C)C2)cc1F (stereo not drawn)	.	.	.	40	.	.
O=c1c(-c2ccc(Oc3ccccc3)cc2)[n+]([O-])c2ccccc2n1OCc1ccccn1	.	.	.	.	.	.
COc1cc(OC)c(C(=O)C=Cc2ccc(OC)c(OC)c2)c(OC)c1	.	.	.	34.9	.	.
Cc1cc(C(=O)OCC(=O)NCc2cccs2)c2ccccc2n1	.	.	.	.	.	.
COc1ccc(C(=O)NCCS(=O)(=O)NCc2cccnc2)cc1	.	.	?	.	.	.
CCN(C(=O)COC(=O)c1ccccc1NCCO)C1CCS(=O)(=O)C1 (stereo not drawn)	.	.	.	.	.	129
COc1ccc(NC(=O)C2CCCN2S(=O)(=O)c2ccc(C)cc2)cc1 (stereo not drawn)	.	.	17367	.	.	.
CC(NC(=O)/C=C/c1ccc(Br)cc1)c1ccccc1 (stereo not drawn)	.	.	.	.	.	.
O=C(NCCO)c1ccc2c3n(nc2c1)-c1ccc(Cl)cc1CO3	.	.	.	.	.	.
Cc1ccccc1OCCC(=O)Nc1ccc(F)c(Cl)c1	.	.	.	.	.	.
SMILES	BoNT-F LC inh	BoNT-A LC inh2	Autofluor counter	GDH-TPI counter	Anthrax LF prot	FBA Mtb inh
COC(=O)c1ccccc1NC(=S)NC(=O)CC(C)C	.	.	22351	.	.	.
FC(F)(F)c1cccc(OCc2noc(-c3ccsc3)n2)c1	?	.	.	.	.	.
C=CCN1C(=O)C(C(C)CC)NC1=S (stereo not drawn)	.	?	18817	.	.	.
COc1ccc2c(CC(=O)NNC(=O)c3ccc(C)cc3)coc2c1	.	.	.	.	.	.
CC1(C)Cc2ccccc2-c2nnc(-c3ccccn3)n21	.	.	20079	.	.	.
COC(=O)c1sc(NC(=O)c2ccc(C)o2)nc1C	.	.	.	35	.	.
CCN(CC)CCCNC(=O)CSc1nc(-c2cccs2)cc(C(F)(F)F)n1	.	.	.	.	.	.
CC(=O)c1cccc(NC(=O)c2csc(-n3nc(C)cc3C(F)(F)F)n2)c1	.	?	22022	.	.	.
O=C1N/C(=C\c2ccc(O)cc2)C(O)=C1C=NCc1ccccc1	.	.	.	37.1	.	.
COc1ccc(-c2cc(C(=O)NCCc3ccc(S(N)(=O)=O)cc3)c3ccccc3n2)cc1	.	.	.	.	.	67
CC(=O)NCCCc1nc2ccccc2n1Cc1ccccc1C	.	?	24006	.	.	.
O=C(O)c1c2c(nc3ccc(F)cc13)CCC2	.	.	20799	.	.	.
O=C(O)Cc1ccc(Nc2cnn(C34CC5CC(CC(CC(=O)O)(C5)C3)C4)c(=O)c2Cl)cc1	.	.	.	51	.	.
O=C(c1cccc(S(=O)(=O)N2CCOCC2)c1)N1CCCCCC1	.	.	23147	.	.	.
CCOC(=O)c1[nH]c2ccccc2c1CCCN1C(=O)c2ccccc2C1=O	.	.	.	.	.	.
C/C(Cl)=C\Cn1c(NCCc2ccccc2)nc2c1c(=O)n(C)c(=O)n2C	35.6	?	.	.	.	.
CC1CN(C(=O)c2ccccc2)OC(c2ccc3c(c2)OCO3)O1 (stereo not drawn)	.	.	.	.	.	.
COc1ccc(-n2nnc3c(=O)n(Cc4cc(C)ccc4C)cnc32)cc1	.	.	17509	.	.	.
Cc1ccc2[nH]c(=O)c(CN(Cc3nnnn3C3CCCC3)C3CCCCC3)cc2c1	.	.	.	.	.	.
O=C(Cc1ccccc1)Nc1ccc(C(=O)O)cc1	.	?	23610	.	.	.
CCN(CC1CCCO1)C(=O)c1cc(COc2cc(C)c(Cl)c(C)c2)on1 (stereo not drawn)	.	.	.	.	.	.
O=C(NCc1ccco1)c1ccc(Cl)c(S(=O)(=O)N2CCc3ccccc32)c1	.	.	.	.	.	.
Cc1cccc(C(=O)Nc2cccc3cccnc23)c1	.	.	.	.	.	.
CCCCCCc1cc2cc(C(=O)Nc3ccc(OC)cc3)c(=O)oc2cc1O	.	.	.	.	.	.
Cc1c(C(=O)O)nnn1-c1ccccc1	.	.	.	.	.	.
C[C@H](CO)N1C[C@H](C)[C@@H](CN(C)C(=O)NC2CCCCC2)OCc2cnnn2CCCC1=O	.	.	.	.	.	.
COC(=O)C1=C(c2ccccc2)C[C@@H]2CC[C@H]1N2C(=O)NCCO	.	.	.	.	.	.
Cc1cccc(NS(=O)(=O)c2cnc[nH]2)c1	.	.	.	.	.	.
CCOC(=O)c1c(S(=O)(=O)Nc2ccccn2)c(C)n(C)c1C	.	.	.	.	.	.
CCOC(=O)N1CCN(C(=O)CCSc2ccccc2)CC1	.	.	.	.	.	123
